Measured values reported in PubChem BioAssay (NCI).
Compounds without any hit were thinned out: in the full panel of roughly 79,000, 15% have a hit. Values without a mark were called inactive. The source made the active and inactive calls. Cut-off read from the data, not from the text of the source: active = growth inhibition above about 70%; inactive = the rest.

Tests used:
[1] = NCI Yeast Anticancer Drug Screen. Data for the rad50 strain (AID 155);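 note: 0% = growth of vehicle-only cultures of the same strain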; conditions: S. cerevisiae rad50 strain growth inhibition; at 50.0 µM; stronger effect = higher value
In short: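 Cells are treated with compound, grown, and their growth is then scored against vehicle-only cultures of the same repair-deficient yeast strain.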

[2] = NCI Yeast Anticancer Drug Screen. Data for the mec2-1 strain (AID 157); conditions: S. cerevisiae mec2-1 strain, at 50.0 µM, stronger effect = higher value
In short: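 Strain: mec2-1 (DNA repair/cell cycle alteration). Compound exposure, then growth measured; inhibition expressed relative to vehicle.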

[3] = NCI Yeast Anticancer Drug Screen. Data for the sgs1 mgt1 strain (AID 161);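 note: 0% = growth of cultures given vehicle only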; conditions: S. cerevisiae sgs1 mgt1 strain, at 50.0 µM, stronger effect = higher value
In short: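 Genetically altered yeast, compound exposure, growth inhibition relative to vehicle.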

[4] = NCI Yeast Anticancer Drug Screen. Data for the cln2 rad14 strain (AID 165);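 note: 0% = growth equal to vehicle treated cultures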; conditions: S. cerevisiae cln2 rad14 strain, at 50.0 µM, stronger effect = higher value
In short: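 Compounds are applied to the cln2 rad14 yeast strain, and growth is then compared with that of vehicle-treated cultures to give inhibition.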

[5] = NCI Yeast Anticancer Drug Screen. Data for the bub3 strain (AID 167); conditions: S. cerevisiae bub3 mutant strain, at 50.0 µM, stronger effect = higher value
In short: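 Part of a panel of yeast mutants defective in DNA damage repair or cell cycle regulation. Each strain is grown with compound, and inhibition is calculated relative to solvent-treated cultures.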

[6] = NCI Yeast Anticancer Drug Screen. Data for the mlh1 rad18 strain (AID 175); conditions: S. cerevisiae mlh1 rad18 strain growth inhibition; at 50.0 µM; stronger effect = higher value
In short: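 Read-out is yeast growth inhibition, calculated against vehicle-only controls. The compound was applied to a strain engineered with DNA damage repair alterations.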

| Compound | growth inhibition [1] [%] | growth inhibition [2] [%] | growth inhibition [3] [%] | growth inhibition [4] [%] | growth inhibition [5] [%] | growth inhibition [6] |
| --- | --- | --- | --- | --- | --- | --- |
| Cn1c(=O)c2[nH]c(Cl)nc2n(C)c1=O | 9.6 | -23.6 | 6.7 | -3.8 | -16.6 | -8.55% |
| CCOC(=O)C(C)Sc1ncnc2nc[nH]c12 (stereo unspecified) | -12.8 | 4.4 | -3.15 | 20.9 | 18 | -0.9% |
| O=CNc1ncccn1 | -6.95 | 1.3 | 7.25 | -2.05 | -2.2 | -7.75% |
| Cc1ccccc1N=Cc1ccccc1[N+](=O)[O-] | 17.1 | 9.65 | -1.1 | -22.2 | -0.6 | 8.1% |
| Cc1ccc(S(=O)(=O)C23N=NC(C)(C)C2C2CCC3C2)cc1 (stereo unspecified) | -8.4 | -12 | 1.1 | -59.2 | -50.3 | 3.75% |
| Cn1c(=O)nc2n(C)c3ccccc3cc-2c1=O | 9.95 | -12.4 | -3.95 | -6.85 | -12.7 | 1.8% |
| CC(=O)NC1C(O)C(O)C(CO)OC1n1ncc(=O)[nH]c1=O (stereo unspecified) | 13.1 | 22.8 | -14.2 | -18.9 | -20.4 | -37.9% |
| CC(=O)Nc1ccccc1N | 15.4 | 14.9 | -2.85 | 4.6 | -14.3 | 14.5% |
| O=c1[nH]nc(S(=O)(=O)N2CCCC2)c(=O)[nH]1 | -10.9 | -9 | -10.7 | -2.85 | -4.15 | -13.2% |
| O=C(NC/C=C/Br)Oc1cccc2ccccc12 | -0.05 | 18.6 | 0.9 | 36.8 | 2.85 | 11.3% |
| CCOc1c(OC)ccc(/C(C)=N\O)c1OCC | -2.2 | 0.65 | 4.8 | -1.7 | 11.3 | 10.1% |
| CC1=C(C(=O)Nc2ccccc2C)C(c2ccc(C3C(C(=O)Nc4ccccc4C)=C(C)NC(C)=C3C(=O)Nc3ccccc3C)cc2)C(C(=O)Nc2ccccc2C)=C(C)N1 | 65.7 | 65 | 61.2 | 47.8 | 21.6 | 84.6% (active) |
| CC(=O)Nc1ccc(S(=O)(=O)/C(=C/c2ccc(-c3ccc(Br)cc3)o2)c2ccc([N+](=O)[O-])o2)cc1 | 30 | -7.45 | -12.2 | 13.7 | 1.1 | -8.05% |
| COc1ccc(C(O)c2ncccc2C)cc1OC (stereo unspecified) | -0.3 | 31.3 | 20.1 | -9.35 | 24.8 | 22.3% |
| O=C(O)c1c(F)c(F)c(-c2c(F)c(F)c(C(=O)O)c(C(=O)O)c2F)c(F)c1C(=O)O | 1.5 | 5.5 | -5 | 7.05 | 0.55 | -6.45% |
| O=C(O)[C@@H]1[C@@H]2C[C@@H]3[C@H](OC(=O)[C@@H]31)[C@@H]2O | -20.9 | -12.2 | -25.4 | 1.9 | -15.8 | -41.4% |
| O=C(NC(=S)Nc1cc(C(F)(F)F)ccc1Cl)c1ccccc1F | -1.25 | -1.2 | 0.35 | -6.85 | -1.35 | 4.95% |
| O=[N+]([O-])c1ccc(N/N=C2\CCC3CC23)c([N+](=O)[O-])c1 (stereo unspecified) | 1 | -15.2 | -2.15 | -1.35 | -0.55 | -21.9% |
| CC[N+]1(C)CCOCC1 | -13.7 | 3.35 | -8.65 | -21.9 | -5.2 | -8.15% |
| O=[N+]([O-])c1cccc(/C=N\NS(=O)(=O)c2ccc(Cl)cc2)c1O | -11.7 | -13.3 | -11.8 | -2.3 | -38.4 | -5.9% |
| COc1cc(OC2OC(CO)C(O)C(O)C2O)c2c(O)c3c(=O)cc(C)oc3cc2c1 (stereo unspecified) | 12.8 | 19.4 | 2.05 | 20.7 | 2.55 | 3.8% |
